# Reference: the supplement of paper PMC3334620
# The full ranking holds about 33,000 sequences; the median of “E-score (-0.5 to 0.5)” is about -0.0014, and the highest 2% start at about 0.25. Only a selection was taken, and the highest values are over-represented in it overall.
# Target: T1, Cad1 (UniProt P24813)
# T1 sequence: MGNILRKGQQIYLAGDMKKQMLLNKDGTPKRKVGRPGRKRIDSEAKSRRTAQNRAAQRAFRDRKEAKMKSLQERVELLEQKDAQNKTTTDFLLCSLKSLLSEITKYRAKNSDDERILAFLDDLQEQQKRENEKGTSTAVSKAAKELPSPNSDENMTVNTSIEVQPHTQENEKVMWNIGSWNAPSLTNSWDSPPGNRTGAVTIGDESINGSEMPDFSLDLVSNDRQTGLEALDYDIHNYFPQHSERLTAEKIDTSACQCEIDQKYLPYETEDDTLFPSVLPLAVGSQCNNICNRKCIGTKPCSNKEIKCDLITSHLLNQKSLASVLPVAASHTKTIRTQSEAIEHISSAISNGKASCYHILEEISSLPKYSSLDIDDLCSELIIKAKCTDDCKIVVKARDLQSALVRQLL
# Test: PBM E-score (8-mer binding enrichment) (E-score (-0.5 to 0.5)); higher = stronger / more preferred TF binding
# Details: protein concentration: 100 nM; construct: GST-full length
# Procedure: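 Universal 'all 10-mer' protein binding microarrays (Agilent AMADID 015681) probed with GST-tagged S. cerevisiae TFs (full-length or DBD) made by in vitro transcription/translation (PURExpress), about 100-200 nM. Bound TF was detected with fluorescent anti-GST. Each ungapped 8-mer (which stands for itself and its reverse complement) is scored by the PBM enrichment score (E-score), a modified Wilcoxon-Mann-Whitney statistic from -0.5 to +0.5, computed with the Universal PBM Analysis Suite. Scale: above 0.35 generally sequence-specific binding.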
row,Sequence,PBM E-score
1,GCCTATAC,-0.214
2,GTAGATAA,0.251
3,CCGCGCTA,0.263
4,ATAAATTC,0.091
5,ATTTGGAG,-0.204
6,ATGGGGGC,-0.349
7,AGCGAAAT,-0.184
8,GCTAGTCA,-0.0828
9,ATTACATA,0.296
10,CATAGGGC,-0.163
11,TCGATCGA,0.27
12,CAACGTTC,-0.009
13,AGGCGCGC,0.161
14,ACTCGACT,-0.153
15,GAATTATA,0.19
16,ACATTAAA,0.11
17,GAAGATTA,0.181
18,GGTATACA,0.0215
19,ACAACCAC,0.056
20,ATTTGTAC,0.119
21,CTGACATA,0.205
22,ACTATTAC,0.149

row,Sequence,PBM E-score
1,CGCAGACC,-0.146
2,AAATTATG,0.255
3,GAACGTTC,-0.0713
4,GCGCACCA,0.134
5,CAAGTGGA,-0.0832
6,CATATTTC,0.0121
7,CAATACTA,0.0552
8,CGCGCGTA,0.152
9,ATAATTGG,-0.0135
10,ACAAATAG,0.182
11,AATATATT,0.322
12,ACGGCGCC,0.139
13,TGACAAAA,0.251
14,CACTAACC,0.0546
15,AAAAGTAA,0.265
16,AAGTGGCA,-0.0104
17,AAATTAAG,0.0523
18,ATGGCCAT,0.252
19,ATATTGTA,0.0624
20,ACAAATTG,0.202
21,ATAATAAA,0.243
22,ACAAACTC,0.052

row,Sequence,PBM E-score
1,CTGTCGGC,-0.107
2,TGTAGAAA,-0.18
3,ATTACGTG,0.163
4,AAGATCCA,-0.089
5,AAATTACG,-0.00187
6,CCATTGTC,0.00119
7,GCGCGAAA,0.308
8,GATACTGA,0.14
9,AGAACTAG,-0.146
10,AAAATTCG,0.201
11,AGCTCCGG,-0.115
12,CCGATTGA,0.144
13,CAGAATGG,-0.00601
14,GCTTCACA,-0.0729
15,AGCAGATC,0.256
16,CAGCGCGG,0.112
17,GGCGCACA,0.00969
18,GACAAGCA,-0.021
19,CACGCTCA,0.261
20,ATAATACG,0.186
21,CGCGCACG,0.0231
22,AATATGTG,0.251

row,Sequence,PBM E-score
1,GGTGGCAA,-0.0998
2,ACAGACAG,0.0659
3,ACCTTCAT,-0.0561
4,AATCAGCG,0.211
5,AATCATAC,0.0986
6,AATCCGAA,-0.0355
7,CAGGTTCA,-0.134
8,GGACGTTA,0.0449
9,CCCGCGCG,0.298
10,AGTAATCC,0.229
11,ATCTGGTG,0.0268
12,GTTATTCA,0.251
13,GATTAGGA,-0.0959
14,ATATATTA,0.368
15,TCATTCAA,0.13
16,AATCGTGC,0.276
17,CCGGAAAA,0.215
18,CAATCGGA,0.259
19,CATTTCGC,-0.15
20,CCAGTCGG,-0.238
21,CATCAGCA,0.01
22,GTGACTAA,0.37

row,Sequence,PBM E-score
1,ATTACAAT,0.104
2,CAATCGCA,0.00664
3,CTGCGCGC,0.302
4,CACTGGCA,-0.0733
5,GTTGACAA,0.166
6,GACAGCGC,0.14
7,CATTACAA,0.277
8,GCTGAACC,-0.0931
9,CTGATTAA,0.362
10,ATTTGTCG,0.147
11,ACCAATAT,0.306
12,TGTTATAA,0.253
13,ACCCATGA,-0.0855
14,ACAAATGC,0.255
15,CTTATTAC,0.218
16,TGTAGTAA,0.145
17,CTTTATTA,0.18
18,GCGGGATA,0.0173
19,AGCACTAA,0.094
20,AGTCGCGC,0.212
21,ATAAGCAC,0.208
22,AAATACTA,0.0416
